Source: PubChem BioAssay (National Center for Advancing Translational Sciences (NCATS))
In the library only some 3.2% were active in any assay of this set; here they are far more common.
VACV Venus inh: vaccinia inhibition (Venus reporter). Vaccinia virus Venus reporter expression, fluorescence. Potency, µM (top dose mostly 36.5 µM), for the others: at the top dose activity change, negative = inhibition, usual class: inhibitors. 0.46% of 330,000 active; calls by dose curve; tested in A549 cells; further: nearly all actives have a fitted effect of over 30% in size
VACV mCherry inh: inhibitors of vaccinia virus infection (mCherry reporter signal); Vaccinia virus mCherry reporter infection, fluorescence; 0.63% of 310,000 active; Potency, µM (highest dose often 36.5 µM), without a hit: at the top dose activity change, negative = inhibition, most hits filed as inhibitors; calls by dose curve; tested in A549 cells; further: nearly all actives have a fitted effect of over 35% in size
FMDV inh: foot and mouth disease virus antiviral activity. FMDV antiviral cell-based qHTS. Potency, µM (series often up to 57.9 µM), for the others: at the highest dose activity change, negative = inhibition, actives largely listed as inhibitors. 1.2% of 410,000 active. AID 1159524; calls by dose curve; tested in HEK293T cells; further: read-out not given here; nearly all actives have a fitted effect of over 45% in size
LASV entry inh: Lassa virus entry inhibition. Lassa virus pseudotype entry inhibition, cell reporter. Potency, µM (highest dose often 37.9 µM), for inactives: at the top dose activity change, negative = inhibition, most hits filed as inhibitors. 1.2% of 300,000 active; calls by dose curve; tested in HEK293 cells; further: nearly all actives have a fitted effect of over 50% in size
MARV entry inh: blocks Marburg virus binding to or entry into cells; Potency, µM (series often up to 37.8 µM), without a hit: at the highest dose activity change, negative = inhibition, actives largely listed as inhibitors; Marburg virus pseudotyped entry inhibition, cell reporter; 1.8% of 300,000 active; calls by dose curve; tested in HEK293 cells
* = called active by the depositor; [ ] = dose if it differs, or a comment. On the % scale 0 is the no-effect control and ±100 the full control effect; potency means the concentration at half of the fitted maximal effect.

CC(C)(C)OC(=O)NCCCC[C@@H](C(=O)NCCCCCCCCCCC(=O)N1CCN(C(=O)OC(C)(C)C)CC1)n1cc(CCO)nn1 was read as VACV Venus inh inconclusive, VACV mCherry inh -5.2% and FMDV inh 14.1µM*.
`Cc1ccc(C)c(N2CCN(C(=O)c3ccc(CSc4nc5ccncc5[nH]4)cc3)CC2)c1` gave VACV Venus inh -19.8%, VACV mCherry inh -15.3%, FMDV inh 17.8µM*, LASV entry inh inconclusive and MARV entry inh inconclusive.
CC(NC(=O)c1ccc2ccccc2n1)c1ccc(Br)cc1 (stereo not given) was read as VACV Venus inh -1.1%, VACV mCherry inh -1.3%, FMDV inh -5.6%, LASV entry inh 5.62µM* and MARV entry inh inconclusive.
O=[N+]([O-])c1ccc(NN=Cc2ccc(O)cc2O)nc1 was read as VACV Venus inh inconclusive, VACV mCherry inh 1.41µM*, FMDV inh 13.0%, LASV entry inh inconclusive and MARV entry inh inconclusive.
O=C(N/N=C/c1ccsc1)c1cc(-c2ccncc2)nc2ccccc12 was read as VACV Venus inh -28.2%, VACV mCherry inh inconclusive, FMDV inh inconclusive, LASV entry inh inconclusive and MARV entry inh inconclusive.
For O=C1C=C(c2ccccc2)C(=O)N1Nc1ccccc1 the results were VACV Venus inh -16.2%, VACV mCherry inh -8.2%, FMDV inh 35.5µM*, LASV entry inh inconclusive and MARV entry inh -0.6%.
Screening CCOC(=O)COc1ccc2ccccc2c1/C=C/[N+](=O)[O-] returned VACV Venus inh -7.9%, VACV mCherry inh -18.5%, FMDV inh 12.6µM*, LASV entry inh inconclusive and MARV entry inh 4.47µM*.
`CCCC(=O)Nc1cccc(-c2nc3ccccc3c(=O)o2)c1` gave VACV Venus inh -6.3%, VACV mCherry inh inactive, FMDV inh 41.7%, LASV entry inh -11.6%[46.1 µM] and MARV entry inh inconclusive.
`CCC1S/C(=N/N=C/c2ccco2)N(Cc2ccccc2C)C1=O` (stereo not given) gave FMDV inh -6.8%.
COc1cc2cc(C(=O)N3CC(COS(C)(=O)=O)c4ccc(O)cc43)[nH]c2c(OC)c1OC (stereo not given) was read as VACV Venus inh 35.5µM*, VACV mCherry inh inconclusive, FMDV inh 6.31µM*, LASV entry inh inconclusive and MARV entry inh inconclusive.
C#CCN1C(=O)[C@]2(OC[C@@H]3Cc4ccccc4[C@@H]3C=C2C)c2ccccc21 was read as LASV entry inh -18.5%[14.3 µM] and MARV entry inh 2.7%[14.2 µM].
CCOC(=O)Cc1csc(NC(=O)CC(C)(C)C)n1 was read as VACV Venus inh -2.6%, VACV mCherry inh -9.7%, FMDV inh 23.3%, LASV entry inh 7.08µM* and MARV entry inh inconclusive.
Screening CCCC(=O)N(Cc1cc(=O)[nH]c2ccccc12)c1ccc(C)cc1C returned FMDV inh -21.4%.
COc1ccc(C(=O)C2CCCN(Cc3ccc(C#CCCO)cc3)C2)cc1F (stereo not given) was read as VACV Venus inh -15.3%, VACV mCherry inh -17.5%, FMDV inh inconclusive, LASV entry inh 12.6% and MARV entry inh 1.12µM*.
Screening CCOC(=O)c1ccc2ncc(C(=O)OCC)c(Nc3ccc(N4CCOCC4)cc3)c2c1 returned VACV Venus inh inconclusive, VACV mCherry inh -25.7%, FMDV inh inconclusive, LASV entry inh inconclusive and MARV entry inh 7.94µM*.
`O=C(Cc1ccccc1)NCC(=O)OCC(=O)c1ccc2ccccc2c1` gave VACV Venus inh 3.7% and VACV mCherry inh 34.2%.
Screening CCOC(=O)c1c(C)nc2sc(C(=O)Nc3ccc(C(C)=O)cc3)c(N)c2c1-c1ccc(OC)cc1 returned VACV Venus inh inconclusive, FMDV inh inconclusive, LASV entry inh inconclusive and MARV entry inh 2.82µM*.
CN(CC(=O)Nc1cccc(F)c1)C(=O)CN1C(=O)C2CC=CCC2C1=O (stereo not given) was read as VACV Venus inh -11.0%, VACV mCherry inh -10.1%, FMDV inh -11.7%, LASV entry inh -10.9% and MARV entry inh -2.4%.
For CCCc1c(-c2ccc(Cl)cc2)ncn1Cc1ccccc1OC the results were VACV Venus inh -15.8%, VACV mCherry inh -9.8% and FMDV inh inconclusive.
Screening COc1ccc2[nH]cc(CCNc3cc(-c4cccc(C#N)c4)ncn3)c2c1 returned FMDV inh -24.5%.
`CSc1sc(C(=O)NCC2CC2)cc1S(=O)(=O)C(C)C` gave VACV Venus inh -9.0%, VACV mCherry inh -18.0%, FMDV inh -16.1%, LASV entry inh inconclusive and MARV entry inh -1.3%[46.1 µM].
Screening CCCn1c(=O)c2sccc2n2c(CCCC(=O)N3CCN(c4cccc(C)c4C)CC3)nnc12 returned VACV Venus inh -21.6%, VACV mCherry inh -26.1%, FMDV inh 15.8µM* and LASV entry inh 3.7%[46.1 µM].
Screening Cc1cc(C)n(Cc2ccc(NC(=O)c3ccc(COc4ccccc4Br)cc3)cc2)n1 returned FMDV inh 12.6µM*, LASV entry inh inconclusive and MARV entry inh inconclusive.
Screening COc1ccc2cc3cc(C(=O)NCCc4ccc(OC)c(OC)c4)oc3nc2c1 returned VACV Venus inh inconclusive, VACV mCherry inh -11.9%, FMDV inh 8.91µM*, LASV entry inh inconclusive and MARV entry inh inconclusive.
CCn1nc(C)cc1C(=O)NCC1Cc2cc(C)cc(-c3ccccc3C(=O)OC)c2O1 (stereo not given) was read as VACV Venus inh -15.0%, VACV mCherry inh -0.1% and FMDV inh -13.3%.
For Cc1ccc(NC(=O)CSc2nc(NS(=O)(=O)c3ccccc3)cc(=O)[nH]2)cc1 the results were VACV Venus inh -7.5%, VACV mCherry inh -13.7%, FMDV inh -24.7%, LASV entry inh 4.7% and MARV entry inh inconclusive.
For Cc1c(C(=O)N2CCN(C(C)C)CC2)sc2ncnc(NCc3ccco3)c12 the results were VACV Venus inh -23.6%, VACV mCherry inh -26.4% and FMDV inh -3.2%.
Screening Cc1oc(-c2cccc(Cl)c2)nc1CN1CCC(C(=O)NCCc2ccc(Cl)cc2)CC1 returned VACV Venus inh -11.4%, VACV mCherry inh -20.1%, FMDV inh -4.1%, LASV entry inh 16.7%[46.1 µM] and MARV entry inh 2.0%[46.1 µM].
Clc1ccc2c(Cl)cc[n+](CCC3CCCCC3)c2c1 was read as VACV Venus inh -8.1% and VACV mCherry inh 37.5%.
NS(=O)(=O)c1cccc(NC(=O)c2cc(=O)c3ccccc3o2)c1 was read as VACV Venus inh -8.3%, VACV mCherry inh -10.4%, FMDV inh 23.6%, LASV entry inh 4.5%[46.1 µM] and MARV entry inh -6.9%[46.1 µM].
CN(C)c1ccc(C=C2C(=O)c3ccccc3C2=O)cc1 was read as VACV Venus inh -4.2% and VACV mCherry inh 34.4%.
`COc1ccc(NC(=O)C2CC(=O)N(c3ccccc3F)C2)cc1S(=O)(=O)N1CCCCC1` (stereo not given) gave VACV Venus inh -11.4%, VACV mCherry inh 3.1% and FMDV inh inconclusive.
O=C(Nc1ccc(Oc2ccccc2)cc1)c1ccc2sc([C@H]3C[C@H](O)[C@@H](CO)O3)nc2c1 was read as VACV Venus inh inconclusive, VACV mCherry inh inconclusive and FMDV inh 15.8µM*.
